In the library only some 3.3% were active in any assay of this set; here they are far more common.
FGF22 binding-1: FGF22 (human) thermal shift binding; 340,000 tested, 1.5% active; activity (Tm shift, normalised), % at 9.99 µM; recombinant FGF22 thermal shift, SYPRO orange fluorescence; percent of sucrose octasulfate shift, DMSO zero; Q9HCT0;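 active means mean Tm shift, scaled 0 neutral to 100 positive control, at about 1.3% or above, every replicate too, limit read from the data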
Target sequence (Q9HCT0 whole entry, looked up): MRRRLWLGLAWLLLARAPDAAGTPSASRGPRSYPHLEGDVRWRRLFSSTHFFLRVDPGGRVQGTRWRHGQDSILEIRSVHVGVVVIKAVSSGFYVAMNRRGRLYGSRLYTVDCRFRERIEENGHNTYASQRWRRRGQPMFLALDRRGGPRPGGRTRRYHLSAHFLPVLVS
SIRT5 block: blocks human SIRT5 desuccinylation of peptide. Purified SirT5, succinyl-peptide AMC, trypsin-coupled fluorescence. inhibition, % at 15 µM. Q9NXA8. 330,000 tested, 1.1% active; in the data active means inhibition above about 15%
ERAP1 HTS inh: blocks human ERAP1 aminopeptidase activity; recombinant ERAP1, Leu-AMC fluorescence, 60 min; inhibition, % at 10.7 µM; 340,000 tested, 0.15% active; AID 652197;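 active means mean replicate inhibition of at least 30%, or all replicates individually reaching that 30% level; inactive means mean below 30% and not every replicate reaching it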;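 further: 0% = neutral control wells and 100% = L-leucinethiol positive control wells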
INS-1E GSIS act: primary screen for activators of insulin secretion dependent on glucose, INS-1E cells, GLuc reporter luminescence; INS-1E GLuc reporter insulin secretion, 2-3 h; activation, % at 16.6 µM; 370,000 tested, 0.61% active;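 active means lowest replicate activation of at least 40%, so every replicate reaches that level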;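 further: 0% = median of neutral control wells and 100% = median of IBMX positive control wells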
Casp6 inh: blocks human caspase-6 cleavage activity. inhibition, % at 12.5 µM. P55212. purified caspase-6, Z-VEID-R110 cleavage fluorescence. AID 686996. 350,000 tested, 0.53% active;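 active means mean inhibition across replicates at least about 35%, with every replicate also reaching that limit, limit read from the data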;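 further: 0% = median of neutral control wells and 100% = no fluorescence left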
Target sequence (P55212 24-179 limits assumed): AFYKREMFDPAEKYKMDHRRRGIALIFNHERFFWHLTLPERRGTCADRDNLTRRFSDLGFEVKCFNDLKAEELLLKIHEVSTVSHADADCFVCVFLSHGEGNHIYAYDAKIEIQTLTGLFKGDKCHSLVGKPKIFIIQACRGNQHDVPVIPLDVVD
Target sequence (P55212 194-293 limits assumed): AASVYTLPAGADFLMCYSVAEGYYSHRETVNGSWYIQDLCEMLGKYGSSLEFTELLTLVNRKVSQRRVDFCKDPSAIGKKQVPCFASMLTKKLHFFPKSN
FGF22 binding-2: binds human FGF22 shifting its melting temperature; 1,000 tested, 2% active; recombinant FGF22 thermal shift, SYPRO orange fluorescence; thermal shift activity, °C (ΔTm) at 38 µM; shares compounds with FGF22 binding-1;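 active means fitted rise in melting shift crosses a set limit at or below the top valid dose tested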
FGF22 TSA: binds human FGF22 shifting its melting temperature. shares compounds with FGF22 binding-1. Thermal shift assay, SYPRO orange, melting temperature shift. Tm shift (activity), % at 38 µM. 50 tested, under 10 active. AID 743017;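 active means compounds whose fitted dose curve of melting temperature shift rises past a set threshold within the tested doses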
SYPRO no-protein: counter-screen for FGF22 binders: compound-only thermal shift, no protein | shares compounds with FGF22 binding-1 | compound-only SYPRO orange thermal shift counter-screen | AC50, µM (highest dose often 38 µM) | 1,000 tested, 2% active | AID 743019;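 active means rising signal whose fitted curve reaches the 0.54 level within the top valid dose, showing a melting point, actives reach about 13 µM in these data; inactive means the rest, including activity in the opposite direction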; further: value is where the raw curve crosses a fixed level and not half-maximal
Active calls of the source: *; i = inactive; . = no result given; [ ] = another dose, or the depositor's remark.

SMILES	FGF22 binding-1	SIRT5 block	ERAP1 HTS inh	INS-1E GSIS act	Casp6 inh	FGF22 binding-2	SYPRO no-protein	others
COc1ccc(C(=O)N2C[C@@H]3[C@H](c4ccccc42)[C@@H](CO)N3Cc2ccccc2)cc1	1.3*	12	1	10	-2	0.12[42 µM]	i
CC(C)NC(=O)N1C[C@@H]2[C@H](c3ccccc31)[C@@H](CO)N2C(=O)c1cccnc1	0	3	2	9	-2	.	.
C[C@H](NC(=O)C[C@@H]1CC[C@@H](NC(=O)Nc2ccc3c(c2)OCO3)[C@@H](CO)O1)c1ccccc1	6.9*	0	1	16	-3	0.068[42 µM]	i
Cc1ccc(S(=O)(=O)Nc2ccc3c(c2)C(=O)N([C@H](C)CO)C[C@@H](C)[C@@H](CN(C)Cc2ccncc2)OCCCC[C@H](C)O3)cc1	0	1	-4	-25	-2	.	.
Cc1[nH]c2ccc(C(=O)OCC(=O)Nc3cccc(S(N)(=O)=O)c3)cc2c1C	1.6*	2	3	-7	3	.	i	FGF22 TSA=0
CN(Cc1ccccc1)C(=O)c1[nH]cnc1C(=O)NC1CCN(C(=O)OC(C)(C)C)CC1	2.5*	.	-4	-17	0	0.14	i
C[C@H]1CN([C@@H](C)CO)C(=O)c2cccc(NS(=O)(=O)c3ccccc3)c2O[C@H]1CN(C)S(=O)(=O)c1ccc(F)cc1	0	.	.	5	.	.	.
CO[C@@H]1CN(C)C(=O)c2cc(NC(=O)NC(C)C)ccc2OC[C@@H](C)N(C)C[C@@H]1C	37*	-3	-1	3	2	-0.047	i
Cc1cc(C(=O)N/N=C/c2c[nH]c3ccccc23)cs1	2.7*	3	-4	-12	0	.	i	FGF22 TSA=0
Cc1ccc[n+](CC(=O)Nc2cc(C(F)(F)F)ccc2Cl)c1	.	.	.	27	.	.	.
O=C(NC1CC1)c1cccc(NC(=O)c2cnn(-c3ccccc3)n2)c1	1.4*	-1	1	-5	-4	0.036	i
C=C[C@@H](COC(=O)c1ccc([N+](=O)[O-])cc1)N(Cc1ccc(OC)cc1)S(=O)(=O)c1ccc(Br)cc1	0	0	0	.	0	.	.
C[C@H]1CN([C@@H](C)CO)S(=O)(=O)c2ccc(C#CC3CC3)cc2O[C@@H]1CN(C)Cc1ccncc1	-1	2	0	9	2	.	.
CCCN(C)C[C@H]1Oc2cc(-c3ccncc3)ccc2S(=O)(=O)N([C@H](C)CO)C[C@H]1C	2.1*	17*	-1	-4	0	-0.062	i
C[C@H]1CN([C@@H](C)CO)C(=O)c2cc(C#CC3(O)CCCC3)cnc2O[C@H]1CN(C)C(=O)CC1CC1	1	-3	-2	12	0	.	.
CCN1C(=O)C(CC(=O)Nc2ccc(OC)cc2)N(Cc2ccc3c(c2)OCO3)C1=S (centres undefined)	2.0*	-2	0	-21	2	0.007	i
O=C(O)c1cccc(-c2csc(C(O)(c3ccccc3)C(F)(F)F)n2)c1 (centres undefined)	0	.	21	-5	-3	.	.
Cc1[nH]c2ccccc2c1C(=O)NS(=O)(=O)Nc1ccc(Cl)cc1	1.6*	-6	-3	5	0	-0.19	i	FGF22 TSA=0
C/C=C/c1cnc2c(c1)C(=O)N([C@H](C)CO)C[C@@H](C)[C@@H](CN(C)Cc1ccc3c(c1)OCO3)O2	.	.	.	-3	.	.	.
O=C(C[C@H]1CC[C@@H]2[C@H](COC[C@H](O)CN2S(=O)(=O)c2cccc(Cl)c2)O1)Nc1ccccc1	1.4*	1	-2	-23	-4	0.041[42 µM]	i	FGF22 TSA=0
Cc1c(Cc2ccccc2)sc(NC(=O)Cc2ccccc2)c1C(N)=O	.	-4	6	10	-2	.	.
C[C@H]1CN([C@@H](C)CO)C(=O)c2cc(-c3ccc(F)cc3)cnc2O[C@@H]1CN(C)C(=O)CN(C)C	0	-3	4	15	-2	.	.
N#C[C@H]1[C@@H](c2ccc(-c3ccccc3F)cc2)[C@H](CO)N1C(=O)Cc1ccccc1	0	3	5	-4	0	.	.
COc1ccc(S(=O)(=O)N(C)C[C@@H]2Oc3c(NC(=O)c4ccc(-c5nccs5)cc4)cccc3C(=O)N([C@@H](C)CO)C[C@H]2C)cc1	.	.	.	2	.	.	.
